Assay [1] concerns Plasmodium falciparum Sir2 (PF13_0152, Sir2A). Briefly: pfSir2 binders on small-molecule microarrays, primary screen, biochemical, small-molecule microarray, 635 nm fluorescence (AID 1098).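 Note: score merges spot fluorescence intensity with its signal-to-noise ratio.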 Conditions: small-molecule microarray binding, fluorescence 635 nm; higher = more signal.
Assay [2] can be described thus: small-molecule microarray binders of probe aDKK1, primary screen, biochemical, biotinylated probe, 635/667 nm fluorescence (AID 1099).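 Note: score merges 667nm spot fluorescence with signal to noise across triplicate slides.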 Conditions: higher = more signal.
Assay [3] can be described thus: small-molecule microarray binders of probe aCHRDL2, primary screen, biochemical, biotinylated probe, 635/667 nm fluorescence (AID 1100). Conditions: higher = more signal.
Assay [4] can be described thus: splicing luciferase reporter signal modulators, primary screen, spliceosome inhibition project, cell-based, HEK293, splice +/- reporter (AID 1101).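 Note: HEK293 cells carrying a splicing-competent luciferase reporter gene; test concentration not given here.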 Particulars: luminescence, 24 h, higher = more signal, called active from +8 up or from −8 down. (In general: A reporter such as luciferase makes a cellular process visible.)
The target of assay [5] is Fibroblast growth factor 10 (Homo sapiens) (UniProt O15520). The assay can be described thus: FGF10 binders on small-molecule microarrays, primary screen, biochemical, small-molecule microarray, 635 nm fluorescence (AID 1102). Particulars: FGF10 binding, fluorescence 635 nm, higher = more signal.
Assay [6] deals with glycogen synthase kinase-3 (GSK3A per assay name; protocol says GSK3B). Briefly: GSK3 binders on small-molecule microarrays, primary screen, biochemical, small-molecule microarray, 635 nm fluorescence, GSK3A (AID 1103). Note: the record names both GSK3A and GSK3B. Particulars: small-molecule microarray binding, fluorescence 635 nm; higher = more signal.
In assay [7] the target is Epidermal growth factor receptor (Homo sapiens) (UniProt P00533). The assay can be described thus: EGFR binders on small-molecule microarrays, primary screen, biochemical, small-molecule microarray, 635 nm fluorescence (AID 1104).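 Note: score merges 667 nm emission intensity with spot signal to noise over triplicate slides.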 Conditions: EGFR binding, higher = more signal.
Assay [8] concerns the target Follistatin-related protein 3 (Homo sapiens) (UniProt O95633). The assay can be described thus: FSTL3 binders on small-molecule microarrays, primary screen, biochemical, small-molecule microarray, 635 nm fluorescence (AID 1105).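 Note: score merges emission near 667 nm and signal to noise per printed spot across three slides.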 Particulars: FSTL3 binding, higher = more signal.
Assay [9] concerns the target Dickkopf-related protein 1 (Homo sapiens) (UniProt O94907). The assay can be described thus: DKK1 binders on small-molecule microarrays, primary screen, biochemical, small-molecule microarray, 635 nm fluorescence scan (AID 1106).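 Note: score merges emission near 667 nm with signal to noise over three replicate slides.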 Conditions: DKK1 binding, higher = more signal.
Assay [10] concerns Inhibin beta A chain (activin A). Briefly: INHBA (activin A) binders on microarrays, primary screen, biochemical, small-molecule microarray, 635 nm fluorescence scan (AID 1107).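 Note: mouse activin A protein probed at 4.33 µg/mL on printed slides; score merges bound-protein fluorescence near 667 nm with spot signal-to-noise.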 Particulars: small-molecule microarray binding, higher = more signal.
The test system of assay [11] is Human papillomavirus type 1a protein E7 (residues 44-93). Briefly: HPV1a E7 fragment binders on microarrays, primary screen, biochemical, small-molecule microarray, residues 44-93, 635 nm fluorescence (AID 1108).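 Note: E7 fragment applied at 1 µg/mL in TBST for 1 h at 4 C; score combines spot fluorescence with its signal to noise ratio.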 Conditions: small-molecule microarray binding, fluorescence 635 nm; higher = more signal.
The nature of assay [12]: modulators of HCV replicon luciferase signal, primary screen, HCV replication inhibitor project, Huh7 cells, luciferase reporter (AID 1109).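 Note: huh7 hepatoma cells harbouring a luciferase neomycin HCV replicon reporter; luciferase luminescence as measure of HCV replicon replication; test concentration not given here.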 Conditions: 48 h, higher = more signal. (In general: In antiviral work, replicon cells carry a viral genome segment that copies itself.)
Assay [13] has as its target Left-right determination factor 2 (Homo sapiens) (UniProt O00292). The assay can be described thus: LEFTY2 binders on small-molecule microarrays, primary screen, biochemical, small-molecule microarray, 635 nm fluorescence scan (AID 1110). Conditions: LEFTY2 binding, higher = more signal.
Assay [14] deals with Calmodulin-1 (Homo sapiens) (UniProt P0DP23). Briefly: CALM1 binders on microarrays, EGTA buffer, profiling panel, biochemical, small-molecule microarray, Cy5-labelled CALM1 (AID 1111).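 Note: labelled calmodulin applied in Tris saline Tween buffer holding calcium plus EGTA and DTT.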 Particulars: Cy5-CALM1 binding fluorescence, higher = more signal.
Assay [15] shares this target. Briefly: calcium-bound CALM1 binders on microarrays, profiling panel, artefact control for SMM control-protein annotation, biochemical, small-molecule microarray, Cy5-labelled CALM1, plus calcium (AID 1112).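 Note: score merges spot fluorescence with signal to noise from triplicate slides.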 Particulars: Cy5-CALM1 binding fluorescence, higher = more signal.
Assay [16] is described as follows: small-molecule microarray binders of probe aWnt5a, primary screen, biochemical, biotinylated probe, 635/667 nm fluorescence (AID 1113).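 Note: score merges 667 nm fluorescence intensity with signal-to-noise per printed feature.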 Particulars: higher = more signal.
Assay [17] is described as follows: small-molecule microarray binders of probe aShh, primary screen, biochemical, biotinylated probe, 635/667 nm fluorescence (AID 1114).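 Note: probe is biotin-labelled aShh protein from a stem cell growth factor screen; measures binding of labelled protein to compounds printed on the slide; score merges feature fluorescence at 667 nm with signal-to-noise.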 Conditions: higher = more signal.
A short description of assay [18]: small-molecule microarray binders of probe aNog, primary screen, biochemical, biotinylated probe, 635/667 nm fluorescence (AID 1115).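 Note: probe is biotinylated aNog protein used at 0.15 µg/mL for 1 h at 4 C; z-score combines 667 nm fluorescence of each spot with its signal to noise.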 Particulars: higher = more signal.
The target of assay [19] is Torsin-1A-interacting protein 1 (Homo sapiens) (UniProt Q5JTV8). Briefly: LAP1 binders from COS7 cell lysate, primary screen, small-molecule microarray, 635/667 nm fluorescence (AID 1116). Conditions: COS7-hLAP1 lysate binding, 635 nm fluorescence, higher = more signal.
For assay [20], the target named is Alpha-bungarotoxin (Bungarus multicinctus) (UniProt P60615). The assay can be described thus: alpha-bungarotoxin binders on microarray, profiling panel, artefact control for SMM control protein annotation, biochemical, small-molecule microarray, Alexa647 label, 635/667 nm fluorescence (AID 1117). Particulars: alpha-BTX-A647 binding fluorescence, higher = more signal.

Activity calls are given as the source filed them.

Left-right determination factor 2 (Homo sapiens), sequence (O00292 whole entry, looked up): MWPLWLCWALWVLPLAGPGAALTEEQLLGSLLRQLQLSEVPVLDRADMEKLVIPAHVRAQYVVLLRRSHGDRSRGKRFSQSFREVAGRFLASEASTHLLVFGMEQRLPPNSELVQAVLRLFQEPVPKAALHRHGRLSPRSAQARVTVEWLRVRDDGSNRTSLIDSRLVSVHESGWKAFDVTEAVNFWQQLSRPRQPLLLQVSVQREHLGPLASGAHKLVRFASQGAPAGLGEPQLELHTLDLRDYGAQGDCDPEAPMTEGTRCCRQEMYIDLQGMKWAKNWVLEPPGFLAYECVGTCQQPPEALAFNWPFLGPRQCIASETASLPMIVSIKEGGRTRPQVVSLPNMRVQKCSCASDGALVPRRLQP
Fibroblast growth factor 10 (Homo sapiens), sequence (O15520 whole entry, looked up): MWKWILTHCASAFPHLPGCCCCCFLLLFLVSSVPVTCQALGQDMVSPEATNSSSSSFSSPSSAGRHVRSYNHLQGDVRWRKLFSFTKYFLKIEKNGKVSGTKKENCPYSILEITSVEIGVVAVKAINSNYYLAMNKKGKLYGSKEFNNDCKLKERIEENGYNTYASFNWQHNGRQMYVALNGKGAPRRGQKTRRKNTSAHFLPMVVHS
Torsin-1A-interacting protein 1 (Homo sapiens), sequence (Q5JTV8 whole entry, looked up): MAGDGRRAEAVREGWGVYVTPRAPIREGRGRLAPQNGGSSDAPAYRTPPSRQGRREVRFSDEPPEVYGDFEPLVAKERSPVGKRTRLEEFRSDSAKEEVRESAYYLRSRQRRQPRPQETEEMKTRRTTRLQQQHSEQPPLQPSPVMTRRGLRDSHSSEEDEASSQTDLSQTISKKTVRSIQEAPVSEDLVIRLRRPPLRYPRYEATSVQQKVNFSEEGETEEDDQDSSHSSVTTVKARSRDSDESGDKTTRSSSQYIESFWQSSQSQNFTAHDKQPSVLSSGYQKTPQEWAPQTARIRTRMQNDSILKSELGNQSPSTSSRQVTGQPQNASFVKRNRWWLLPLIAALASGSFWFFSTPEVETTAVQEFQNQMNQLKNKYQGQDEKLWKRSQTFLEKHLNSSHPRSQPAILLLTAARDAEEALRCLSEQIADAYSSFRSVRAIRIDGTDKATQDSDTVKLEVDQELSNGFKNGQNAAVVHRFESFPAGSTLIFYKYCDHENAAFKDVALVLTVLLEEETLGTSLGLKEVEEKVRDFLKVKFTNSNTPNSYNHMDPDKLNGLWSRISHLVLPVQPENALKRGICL
Dickkopf-related protein 1 (Homo sapiens), sequence (O94907 whole entry, looked up): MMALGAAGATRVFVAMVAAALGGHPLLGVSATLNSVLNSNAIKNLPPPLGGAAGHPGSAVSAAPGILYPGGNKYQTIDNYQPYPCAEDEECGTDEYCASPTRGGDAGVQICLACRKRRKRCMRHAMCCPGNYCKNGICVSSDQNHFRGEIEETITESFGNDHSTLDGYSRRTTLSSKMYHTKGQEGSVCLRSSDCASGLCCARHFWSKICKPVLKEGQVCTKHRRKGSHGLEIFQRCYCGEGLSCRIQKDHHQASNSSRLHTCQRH
Epidermal growth factor receptor (Homo sapiens), sequence (P00533 whole entry, looked up): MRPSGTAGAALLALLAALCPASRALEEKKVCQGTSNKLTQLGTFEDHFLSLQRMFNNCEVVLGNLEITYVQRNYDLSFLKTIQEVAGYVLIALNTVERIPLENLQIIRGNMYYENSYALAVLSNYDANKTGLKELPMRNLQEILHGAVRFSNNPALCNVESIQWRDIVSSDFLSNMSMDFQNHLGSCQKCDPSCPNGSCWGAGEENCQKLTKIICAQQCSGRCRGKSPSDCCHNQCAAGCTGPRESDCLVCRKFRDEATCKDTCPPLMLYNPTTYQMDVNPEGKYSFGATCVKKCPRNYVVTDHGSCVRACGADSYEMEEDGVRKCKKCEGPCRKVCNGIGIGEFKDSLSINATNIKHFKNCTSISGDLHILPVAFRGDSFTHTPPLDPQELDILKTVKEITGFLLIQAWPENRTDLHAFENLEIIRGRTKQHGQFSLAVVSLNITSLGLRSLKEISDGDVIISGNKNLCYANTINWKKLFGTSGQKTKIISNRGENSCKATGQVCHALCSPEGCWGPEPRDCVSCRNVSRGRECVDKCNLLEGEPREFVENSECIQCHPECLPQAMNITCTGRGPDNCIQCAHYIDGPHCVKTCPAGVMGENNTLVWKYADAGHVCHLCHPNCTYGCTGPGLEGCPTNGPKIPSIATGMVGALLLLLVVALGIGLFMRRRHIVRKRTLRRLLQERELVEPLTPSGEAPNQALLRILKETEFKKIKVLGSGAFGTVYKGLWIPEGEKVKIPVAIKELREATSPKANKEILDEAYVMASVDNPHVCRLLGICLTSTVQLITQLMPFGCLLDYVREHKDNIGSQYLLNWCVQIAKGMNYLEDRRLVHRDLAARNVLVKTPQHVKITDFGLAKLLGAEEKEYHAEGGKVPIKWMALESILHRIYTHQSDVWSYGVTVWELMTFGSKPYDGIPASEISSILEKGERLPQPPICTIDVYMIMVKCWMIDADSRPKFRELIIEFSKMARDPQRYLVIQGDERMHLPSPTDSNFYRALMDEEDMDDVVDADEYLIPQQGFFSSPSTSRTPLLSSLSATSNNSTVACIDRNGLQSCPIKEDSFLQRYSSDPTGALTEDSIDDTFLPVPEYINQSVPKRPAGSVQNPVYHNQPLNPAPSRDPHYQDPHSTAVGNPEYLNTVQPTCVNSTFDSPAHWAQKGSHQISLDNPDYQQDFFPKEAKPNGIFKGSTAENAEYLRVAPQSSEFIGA
Follistatin-related protein 3 (Homo sapiens), sequence (O95633 whole entry, looked up): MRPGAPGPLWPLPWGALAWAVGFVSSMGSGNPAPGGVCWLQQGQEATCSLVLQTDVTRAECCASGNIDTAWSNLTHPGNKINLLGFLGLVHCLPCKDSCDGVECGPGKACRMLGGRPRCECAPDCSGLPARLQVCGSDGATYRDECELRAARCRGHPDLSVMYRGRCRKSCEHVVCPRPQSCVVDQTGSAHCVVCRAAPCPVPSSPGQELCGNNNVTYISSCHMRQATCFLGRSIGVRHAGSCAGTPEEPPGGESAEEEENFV
Alpha-bungarotoxin (Bungarus multicinctus), sequence (P60615 whole entry, looked up): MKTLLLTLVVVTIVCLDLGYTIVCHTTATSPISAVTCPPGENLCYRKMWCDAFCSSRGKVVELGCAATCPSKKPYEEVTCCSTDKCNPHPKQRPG

Regarding `O=C1C2C=CC(C(O)c3ccc(-c4ccccc4)s3)N(n3cnnc3)C2C(=O)N1Cc1ccccc1` (stereo not given), the composite z-score in [1] was 0.633; in assay [2], 0.0447; in assay [3], 0.746; in assay [5], 0.0262; in assay [6], -0.751; in assay [7] it was -0.486. Also, the composite z-score in assay [8] is -0.435; in assay [9] it was -0.539; in assay [10] it was 0.631; in assay [11], 0.423; in assay [13] it was -0.253; in [14] it was -0.164. In addition, the composite z-score in assay [15] was -0.377; in [16], -0.096; in [17] it was 0.0062; in [18] it was 0.141; in assay [19], 0.585; in assay [20], 0.399. Also, the figures for the z-score in assay [4] and in [12] were -0.36 (inactive) and -0.602, respectively.
Regarding `CC(=O)Nc1cc(Br)ccc1C(=O)O`, the composite z-score in assay [1] is 0.976; in [2], 1.34; in assay [3] it was 0.0861; in [5] it was 0.225; in assay [6], 0.157; in assay [7], -0.433. For the same molecule, the composite z-score in assay [8] is 0.0984; in assay [9], -0.44; in assay [10] it was -0.27; in [11] it was 0.688; in assay [13], -0.229; in assay [14] it was 0.908. Moreover, the composite z-score in [15] is 0.762; in assay [16], -0.096; in assay [17], 0.0556; in assay [18], -0.122; in [19], -0.134; in assay [20], 0.424. In addition, the results for the z-score in assay [4] and in assay [12] were -0.841 (inactive) and -0.0912, respectively.
For `COC(=O)[C@@]1(Cc2ccc(OC)cc2)[C@H]2c3cc(C(=O)N4CCCC4)n(Cc4cc(F)cc5c4OCOC5)c3C[C@H]2CN1C(=O)c1ccccc1`, the composite z-score in [1] is 0.782; in assay [2] it was 0.9; in [3], 0.984; in assay [5] it was 0.608; in assay [6], 0.573; in assay [7], 0.0471. Moreover, the composite z-score was 0.326 in assay [8]; -0.451 in assay [9]; 0.795 in assay [10]; 0.756 in [11]; -0.474 in [13]; 1.37 in assay [14]. Also, the composite z-score came to 0.365 in assay [15]; 0.223 in [16]; 0.108 in [17]; 0.0549 in assay [18]; 0.831 in assay [19]; 0.408 in assay [20]. Besides, the z-score in assay [4] is -2.73 (inactive); in assay [12] it was -3.58.
For the molecule `C=CCOC(=O)[C@@H]1[C@H]2C(=O)O[C@H](c3ccccc3)[C@H](c3ccccc3)N2[C@H](c2ccc(OCCOC(=O)[C@@H]3C[C@@H]4C(=O)N[C@@H](Cc5ccccc5)C(=O)N4[C@@H]3c3cccc(OCCO)c3)cc2)[C@@]12C(=O)Nc1ccc(I)cc12`, the composite z-score was 1.12 in assay [1]; -0.0053 in assay [2]; -0.0587 in [3]; 1.21 in [5]; 0.954 in assay [6]; 0.934 in [7]. For the same molecule, the composite z-score in assay [8] is 1.1; in [9], 0.991; in [10] it was 1.06; in assay [11], 1.36; in assay [13] it was 0.692; in [14] it was -0.0116. The composite z-score in [15] was -0.137; in assay [16] it was -0.0516; in [17], -0.0211; in [18] it was 1.07; in assay [19], 1.31; in assay [20], 1.25. Also, the z-score in [4] is -0.76 (inactive); in assay [12] it was -1.34.
As to `COCCOC(=O)N1C(=O)[C@@]2(c3cc(C#CCNC(N)=O)ccc31)[C@H](C(=O)N1CCN(c3ncccn3)CC1)[C@H]1C(=O)O[C@H](c3ccccc3)[C@H](c3ccccc3)N1[C@@H]2c1ccccc1OCCO`, the composite z-score in assay [1] is 1.2; in assay [2] it was 0.265; in [3], 0.714; in assay [5], 1.13; in [6], 0.0685; in [7], 0.736. Also, the composite z-score in assay [8] was found to be 1.24; in assay [9], 1.7; in [10], 1.02; in [11] it was 1.38; in assay [13], 0.877; in assay [14], 0.97. For the same molecule, the composite z-score in assay [15] is 0.264; in assay [16], 0.0375; in [17], 0.175; in assay [18], -0.319; in [19], 0.82; in [20], 0.904. Besides, the z-score is -0.619 (inactive) in assay [4] and -1.05 in [12].
`O=C1C2C=CC(C(O)c3cccs3)N(Nc3ccccc3F)C2C(=O)N1c1ccccc1` (stereo not given): the composite z-score was 0.87 in assay [1]; 0.266 in [2]; 0.541 in assay [3]; 0.092 in [5]; 0.308 in assay [6]; 0.0444 in assay [7]. Moreover, the composite z-score in assay [8] is 0.224; in [9] it was -0.0382; in assay [10] it was 0.804; in [11], 0.749; in assay [13], -0.0883; in [14], 0.0073. In addition, the composite z-score in assay [15] was -0.65; in assay [16], 0.0633; in assay [17] it was 0.0723; in assay [18], -0.126; in assay [19], 0.543; in assay [20] it was 0.825. Further, the values for the z-score in [4] and in [12] were -0.743 (inactive) and 0.124, respectively.

The record behind these values is PubChem BioAssay.
